From PubChem BioAssay
Activity calls are given as the source filed them.

Assays:
[1] = tested on: Plasmodium falciparum Sir2 (PF13_0152, Sir2A); experiment: Plasmodium falciparum Sir2A binding compounds – biochemical, small-molecule microarray, 635 nm fluorescence, primary screen (AID 1098); settings: fluorescence 635 nm, higher = more signal;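 also: score merges spot fluorescence intensity with its signal-to-noise ratio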
[2] = probe aDKK1 binding to arrayed compounds – biochemical, biotinylated probe, 635/667 nm fluorescence, primary screen (AID 1099); settings: small-molecule microarray, higher = more signal;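 also: score merges 667nm spot fluorescence with signal to noise across triplicate slides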
[3] = probe aCHRDL2 binding to arrayed compounds – biochemical, biotinylated probe, 635/667 nm fluorescence, primary screen (AID 1100); settings: small-molecule microarray, higher = more signal
[4] = change in splice reporter luminescence, either direction, cell-based, HEK293, spliceosome inhibition project, primary screen (AID 1101); settings: HEK293 splicing luciferase reporter, 24 h, higher = more signal, called active from +8 up or from −8 down;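 also: HEK293 cells carrying a splicing-competent luciferase reporter gene; test concentration not given here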
[5] = molecular target: Fibroblast growth factor 10 (Homo sapiens) (UniProt O15520); experiment: compounds binding fibroblast growth factor 10 – biochemical, small-molecule microarray, 635 nm fluorescence, primary screen (AID 1102); settings: FGF10 binding, fluorescence 635 nm, higher = more signal
Sequence of Fibroblast growth factor 10 (Homo sapiens) (O15520 whole entry, looked up): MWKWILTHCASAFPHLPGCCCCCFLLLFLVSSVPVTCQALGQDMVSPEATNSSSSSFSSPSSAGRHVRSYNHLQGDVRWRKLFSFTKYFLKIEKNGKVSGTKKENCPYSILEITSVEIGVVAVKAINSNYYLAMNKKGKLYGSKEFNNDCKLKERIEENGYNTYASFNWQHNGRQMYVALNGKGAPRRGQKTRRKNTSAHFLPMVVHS

[6] = tested on: glycogen synthase kinase-3 (GSK3A per assay name; protocol says GSK3B); experiment: compounds binding glycogen synthase kinase-3 – biochemical, small-molecule microarray, 635 nm fluorescence, GSK3A, primary screen (AID 1103); settings: fluorescence 635 nm, higher = more signal; also: the record names both GSK3A and GSK3B
[7] = molecular target: Epidermal growth factor receptor (Homo sapiens) (UniProt P00533); experiment: compounds binding epidermal growth factor receptor – biochemical, small-molecule microarray, 635 nm fluorescence, primary screen (AID 1104); settings: EGFR binding, higher = more signal;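 also: score merges 667 nm emission intensity with spot signal to noise over triplicate slides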
Sequence of Epidermal growth factor receptor (Homo sapiens) (P00533 whole entry, looked up): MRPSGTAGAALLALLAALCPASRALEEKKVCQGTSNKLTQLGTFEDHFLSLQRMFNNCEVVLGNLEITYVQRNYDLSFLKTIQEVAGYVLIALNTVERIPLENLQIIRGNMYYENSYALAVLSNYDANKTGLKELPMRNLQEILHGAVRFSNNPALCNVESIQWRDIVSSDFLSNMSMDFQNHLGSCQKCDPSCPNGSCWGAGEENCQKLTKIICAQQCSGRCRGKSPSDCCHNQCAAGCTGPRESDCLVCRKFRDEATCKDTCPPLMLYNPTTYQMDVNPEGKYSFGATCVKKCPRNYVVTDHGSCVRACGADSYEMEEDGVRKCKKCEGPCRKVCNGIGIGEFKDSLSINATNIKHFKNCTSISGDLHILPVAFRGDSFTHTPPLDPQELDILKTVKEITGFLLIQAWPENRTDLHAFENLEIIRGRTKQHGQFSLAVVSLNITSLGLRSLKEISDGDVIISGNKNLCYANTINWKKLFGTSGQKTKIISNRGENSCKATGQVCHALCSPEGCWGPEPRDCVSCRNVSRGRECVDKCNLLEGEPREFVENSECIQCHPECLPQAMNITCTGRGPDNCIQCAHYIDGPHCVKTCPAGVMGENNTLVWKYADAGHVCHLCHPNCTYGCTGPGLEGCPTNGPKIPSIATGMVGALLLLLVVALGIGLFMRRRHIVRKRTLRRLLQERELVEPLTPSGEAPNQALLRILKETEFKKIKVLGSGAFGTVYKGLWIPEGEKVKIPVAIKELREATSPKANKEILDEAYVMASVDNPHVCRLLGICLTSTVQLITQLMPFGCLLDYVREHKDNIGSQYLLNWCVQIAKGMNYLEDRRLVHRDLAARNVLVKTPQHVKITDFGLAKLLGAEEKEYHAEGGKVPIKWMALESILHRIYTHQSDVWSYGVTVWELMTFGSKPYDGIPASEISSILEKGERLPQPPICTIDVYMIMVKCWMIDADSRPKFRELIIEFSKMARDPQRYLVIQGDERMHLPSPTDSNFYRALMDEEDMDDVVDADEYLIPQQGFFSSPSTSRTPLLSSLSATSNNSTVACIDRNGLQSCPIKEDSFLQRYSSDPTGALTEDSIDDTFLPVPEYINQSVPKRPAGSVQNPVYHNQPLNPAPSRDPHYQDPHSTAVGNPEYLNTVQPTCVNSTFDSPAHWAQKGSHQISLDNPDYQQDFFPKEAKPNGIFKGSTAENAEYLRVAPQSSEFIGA

[8] = molecular target: Follistatin-related protein 3 (Homo sapiens) (UniProt O95633); experiment: compounds binding follistatin-related protein 3 – biochemical, small-molecule microarray, 635 nm fluorescence, primary screen (AID 1105); settings: FSTL3 binding, higher = more signal;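 also: score merges emission near 667 nm and signal to noise per printed spot across three slides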
Sequence of Follistatin-related protein 3 (Homo sapiens) (O95633 whole entry, looked up): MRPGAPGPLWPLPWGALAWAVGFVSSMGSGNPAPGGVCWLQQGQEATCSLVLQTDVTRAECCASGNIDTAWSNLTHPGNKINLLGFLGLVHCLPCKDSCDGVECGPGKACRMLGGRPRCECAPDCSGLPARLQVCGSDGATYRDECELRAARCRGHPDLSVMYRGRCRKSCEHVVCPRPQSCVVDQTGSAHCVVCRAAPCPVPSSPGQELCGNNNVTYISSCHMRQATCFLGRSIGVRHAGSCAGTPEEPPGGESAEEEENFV

[9] = molecular target: Dickkopf-related protein 1 (Homo sapiens) (UniProt O94907); experiment: small molecules binding DKK1 protein – biochemical, small-molecule microarray, 635 nm fluorescence scan, primary screen (AID 1106); settings: higher = more signal;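 also: score merges emission near 667 nm with signal to noise over three replicate slides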
Sequence of Dickkopf-related protein 1 (Homo sapiens) (O94907 whole entry, looked up): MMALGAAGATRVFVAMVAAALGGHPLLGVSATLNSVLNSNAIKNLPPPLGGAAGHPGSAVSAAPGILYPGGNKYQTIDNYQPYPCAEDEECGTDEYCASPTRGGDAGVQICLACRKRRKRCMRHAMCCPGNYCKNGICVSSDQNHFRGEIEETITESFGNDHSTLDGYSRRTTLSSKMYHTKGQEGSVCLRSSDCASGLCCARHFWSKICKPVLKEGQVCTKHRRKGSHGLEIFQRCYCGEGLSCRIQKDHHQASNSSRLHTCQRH

[10] = tested on: Inhibin beta A chain (activin A); experiment: small molecules binding activin A – biochemical, small-molecule microarray, 635 nm fluorescence scan, primary screen (AID 1107); settings: INHBA, higher = more signal;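 also: mouse activin A protein probed at 4.33 µg/mL on printed slides; score merges bound-protein fluorescence near 667 nm with spot signal-to-noise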
[11] = tested on: Human papillomavirus type 1a protein E7 (residues 44-93); experiment: small molecules binding HPV E7 44-93 – biochemical, small-molecule microarray, residues 44-93, 635 nm fluorescence, primary screen (AID 1108); settings: fluorescence 635 nm, higher = more signal;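 also: E7 fragment applied at 1 µg/mL in TBST for 1 h at 4 C; score combines spot fluorescence with its signal to noise ratio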
[12] = hepatitis C replication reporter changes, two-sided – Huh7 cells, luciferase reporter, HCV replication inhibitor project, primary screen (AID 1109); settings: Huh7 HCV replicon luciferase reporter, 48 h; higher = more signal;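 also: huh7 hepatoma cells harbouring a luciferase neomycin HCV replicon reporter; luciferase luminescence as measure of HCV replicon replication; test concentration not given here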
[13] = molecular target: Left-right determination factor 2 (Homo sapiens) (UniProt O00292); experiment: small molecules binding LEFTY2 protein – biochemical, small-molecule microarray, 635 nm fluorescence scan, primary screen (AID 1110); settings: higher = more signal
Sequence of Left-right determination factor 2 (Homo sapiens) (O00292 whole entry, looked up): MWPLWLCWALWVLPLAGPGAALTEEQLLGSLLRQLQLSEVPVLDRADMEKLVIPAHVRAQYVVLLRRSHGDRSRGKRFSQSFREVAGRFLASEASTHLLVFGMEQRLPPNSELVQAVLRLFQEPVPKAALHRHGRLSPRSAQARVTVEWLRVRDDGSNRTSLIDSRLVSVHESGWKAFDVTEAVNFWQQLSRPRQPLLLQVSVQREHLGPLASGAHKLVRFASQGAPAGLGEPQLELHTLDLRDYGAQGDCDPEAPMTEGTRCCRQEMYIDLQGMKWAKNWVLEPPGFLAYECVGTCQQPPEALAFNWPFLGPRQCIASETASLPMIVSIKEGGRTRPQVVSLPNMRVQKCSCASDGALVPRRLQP

[14] = molecular target: Calmodulin-1 (Homo sapiens) (UniProt P0DP23); experiment: small molecules binding calmodulin-1 with EGTA – biochemical, small-molecule microarray, Cy5-labelled CALM1, profiling panel (AID 1111); settings: Cy5-CALM1 binding fluorescence, higher = more signal;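 also: labelled calmodulin applied in Tris saline Tween buffer holding calcium plus EGTA and DTT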
[15] = molecular target: Calmodulin-1 (Homo sapiens) (UniProt P0DP23); experiment: small molecules binding Ca-loaded calmodulin-1 – biochemical, small-molecule microarray, Cy5-labelled CALM1, plus calcium, artefact control for SMM control-protein annotation, profiling panel (AID 1112); settings: Cy5-CALM1 binding fluorescence, higher = more signal;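 also: score merges spot fluorescence with signal to noise from triplicate slides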
[16] = probe aWnt5a binding to arrayed compounds – biochemical, biotinylated probe, 635/667 nm fluorescence, primary screen (AID 1113); settings: small-molecule microarray, higher = more signal;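 also: score merges 667 nm fluorescence intensity with signal-to-noise per printed feature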
[17] = probe aShh binding to arrayed compounds – biochemical, biotinylated probe, 635/667 nm fluorescence, primary screen (AID 1114); settings: small-molecule microarray, higher = more signal;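 also: probe is biotin-labelled aShh protein from a stem cell growth factor screen; measures binding of labelled protein to compounds printed on the slide; score merges feature fluorescence at 667 nm with signal-to-noise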
[18] = probe aNog binding to arrayed compounds – biochemical, biotinylated probe, 635/667 nm fluorescence, primary screen (AID 1115); settings: small-molecule microarray, higher = more signal;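 also: probe is biotinylated aNog protein used at 0.15 µg/mL for 1 h at 4 C; z-score combines 667 nm fluorescence of each spot with its signal to noise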
[19] = molecular target: Torsin-1A-interacting protein 1 (Homo sapiens) (UniProt Q5JTV8); experiment: compound microarray binding of lysate hLAP1 – cell lysate, small-molecule microarray, COS7 lysate, 635/667 nm fluorescence, primary screen (AID 1116); settings: 635 nm fluorescence, higher = more signal
Sequence of Torsin-1A-interacting protein 1 (Homo sapiens) (Q5JTV8 whole entry, looked up): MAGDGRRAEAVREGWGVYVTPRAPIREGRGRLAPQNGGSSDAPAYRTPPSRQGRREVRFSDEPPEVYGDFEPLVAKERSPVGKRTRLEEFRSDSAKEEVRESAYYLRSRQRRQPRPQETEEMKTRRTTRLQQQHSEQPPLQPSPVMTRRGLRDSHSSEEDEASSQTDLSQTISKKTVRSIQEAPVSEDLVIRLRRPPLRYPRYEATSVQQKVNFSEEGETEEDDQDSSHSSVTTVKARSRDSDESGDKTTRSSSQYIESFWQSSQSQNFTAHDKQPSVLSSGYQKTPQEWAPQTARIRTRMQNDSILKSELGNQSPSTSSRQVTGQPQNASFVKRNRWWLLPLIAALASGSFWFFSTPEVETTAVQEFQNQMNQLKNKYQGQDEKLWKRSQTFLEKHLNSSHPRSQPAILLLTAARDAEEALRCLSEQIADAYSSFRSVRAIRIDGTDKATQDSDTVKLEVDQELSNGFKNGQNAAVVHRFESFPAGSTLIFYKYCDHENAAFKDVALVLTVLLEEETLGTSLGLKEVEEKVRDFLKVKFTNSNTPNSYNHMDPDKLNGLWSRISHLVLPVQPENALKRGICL

[20] = molecular target: Alpha-bungarotoxin (Bungarus multicinctus) (UniProt P60615); experiment: compounds binding labelled alpha-BTX control protein – biochemical, small-molecule microarray, Alexa647 label, 635/667 nm fluorescence, artefact control for SMM control protein annotation, profiling panel (AID 1117); settings: alpha-BTX-A647 binding fluorescence, higher = more signal
Sequence of Alpha-bungarotoxin (Bungarus multicinctus) (P60615 whole entry, looked up): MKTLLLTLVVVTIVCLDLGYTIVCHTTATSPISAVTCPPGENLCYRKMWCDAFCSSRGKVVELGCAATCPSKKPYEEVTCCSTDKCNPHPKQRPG

SMILES	composite z-score [1]	composite z-score [2]	composite z-score [3]	z-score [4]	composite z-score [5]	composite z-score [6]	composite z-score [7]	composite z-score [8]	composite z-score [9]	composite z-score [10]	composite z-score [11]	z-score [12]	composite z-score [13]	composite z-score [14]	composite z-score [15]	composite z-score [16]	composite z-score [17]	composite z-score [18]	composite z-score [19]	composite z-score [20]
CCCC[C@@H]1C[C@H]1[C@@H](NC(=O)c1ccco1)c1ccccc1C(F)(F)F	-0.323	2.11	1.39	-0.255 (inactive)	0.3	-0.291	-0.127	0.449	-0.316	1.49	0.209	-1.42	-0.23	1.75	1.2	0.948	2.6	2.94	0.58	1.84
CC(C)NC(=O)[C@@]1(C)c2ccccc2C(=O)N(Cc2cc(C(F)(F)F)cc(C(F)(F)F)c2)[C@H]1c1ccc(CO)cc1	1.2	0.0251	1.17	0.207 (inactive)	-0.609	-0.589	-0.584	-1.13	-0.788	-0.0259	1.02	-0.319	-0.826	0.226	0.764	-0.101	-0.0398	1.07	0.454	-0.361
O=C1O[C@@H](c2ccccc2)[C@@H](c2ccccc2)N2[C@@H](c3ccccc3OCCO)[C@]3(C(=O)Nc4ccccc43)[C@@H](C(=O)Nc3nc4ccccc4s3)[C@H]12	1.02	1.05	0.0859	-1.86 (inactive)	1.23	1.02	0.383	0.799	0.287	0.33	1.45	-3.25	0.108	1.41	0.494	-0.0621	0.206	1.96	0.618	1.56
CC(C)N1C(=O)[C@@]2(Cc3ccccc31)c1ccccc1C(=O)N(Cc1ccccc1Cl)[C@H]2c1ccc(CO)cc1	0.465	-0.0724	0.621	-1 (inactive)	-1	-1.24	-1.25	-0.785	-0.979	0.781	-0.469	-0.791	-0.893	-0.493	-0.805	-0.105	-0.262	-0.179	-1.05	-0.216
CCCCCCc1nc(-c2cc(C)c(OC)c(C)c2)cc2c1[Si](C(C)C)(C(C)C)OC2	-0.218	-0.12	-0.0937	-2.3 (inactive)	-0.0932	0.194	-0.314	-0.105	-0.0304	0.641	0.0047	0.777	-0.21	-0.268	-0.256	-0.124	-0.273	-0.244	-0.359	0.19
CCOC(=O)C1=CC[C@@H](c2ccccc2)N(S(=O)(=O)c2ccc(C)cc2)[C@H]1c1ccccc1C	1.42	0.311	0.431	-0.876 (inactive)	0.607	0.683	0.375	1.05	0.349	0.97	1.18	-1.6	0.104	0.232	0.296	-0.0512	0.294	-0.0496	0.336	-0.0244
NCCCCCNC(=O)[C@@H]1C[C@@H]2C(=O)N[C@@H](Cc3ccccc3)C(=O)N2[C@@H]1c1ccc(O)cc1	1.14	-0.0335	0.475	1.31 (inactive)	1.11	1.17	0.632	1.37	0.484	0.609	1.37	-0.471	0.406	1.18	1.16	-0.0425	-0.138	-0.144	0.672	0.924
C=CC[C@]1(C(=O)NCCCOC)N=C(c2ccc(OCCCO)cc2)O[C@H]1c1ccccc1CN=[N+]=[N-]	1.17	1.45	1.17	0.822 (inactive)	0.944	1.22	0.0673	0.612	0.496	1.21	0.091	-2.09	0.593	2.12	0.988	0.0509	0.228	1.53	1.95	1.14
O=C1c2ccccc2[C@](Cc2ccccc2I)(C(=O)NCCN2CCOCC2)[C@H](c2ccc(CO)cc2)N1Cc1ccccc1Cl	1.42	0.964	0.732	-0.0587 (inactive)	1.15	1.28	0.629	1.25	0.419	0.605	-0.612	-2.64	0.945	1.51	0.0568	0.0215	-0.0011	-0.474	0.896	1.47
CC#CC(=O)Oc1ccccc1C=CC(=O)OCC	0.743	-0.223	-0.226	-0.634 (inactive)	-0.176	0.0939	0.27	0.104	-0.0092	0.321	0.793	-2.16	0.136	0.0515	-0.27	-0.096	-0.0709	-0.256	0.045	0.115
COc1ccc(-c2cc3c(c(-c4ccc(Oc5ccccc5)cc4)n2)[Si](C(C)C)(C(C)C)OC3)cn1	-0.207	-0.242	-0.262	0.00906 (inactive)	-0.0354	-0.175	-0.0425	0.148	0.0989	0.365	-0.419	-1.15	-0.123	-0.266	0.211	-0.206	-0.0553	-0.224	-0.286	0.199
